# Source: PubChem BioAssay (National Center for Advancing Translational Sciences (NCATS))
# Hits are enriched below; roughly 3.7% of the tested compounds scored in any of these assays.
# S2 tox – cell viability loss in ATXN counter-screen. S2 cells (HEK-293 line with an ATXN2-luciferase reporter) viability, CellTiter-Fluor protease fluorescence, 24 h. Potency, µM (series often up to 56.7 µM), actives largely listed as cytotoxic. 400,000 compounds, 0.49% hits. AID 651635; note: potency is the fitted concentration of half-maximal effect; nearly all actives have a fitted effect of over 40% in size
# ATXN2 expr inh – reduces ATXN2 reporter expression in HEK-293 cells; HEK-293 ATXN2-luciferase reporter, luminescence, 24 h; Potency, µM (doses to about 57 µM), for the others: at the highest dose activity change, negative = inhibition, actives largely listed as inhibitors; 360,000 compounds, 0.72% hits; AID 1745845; note: potency is the fitted concentration of half-maximal effect; % is set by controls: 0 for no effect and ±100 for the full control effect; nearly all actives have a fitted effect of over 55% in size
#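 ATXN2-luciferase reporter cells (luciferase flanked by upstream and downstream ATXN2 gene portions) were treated 24 h at 37 °C with compounds at up to 57 uM. SteadyGlo luminescence gave expression; GF-AFC fluorescence gave viability.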
# GLP-1R agonist – GLP-1 receptor (human) agonism; P43220; HEK293 GLP-1R CRE-luciferase, luminescence, 4-6 h; cells express a hypersensitive GLP-1R form; Potency, µM (series often up to 45.6 µM), for inactives: at the highest dose activation, usual class: activators; 380,000 compounds, 0.007% hits; note: potency is the fitted concentration of half-maximal effect; % of control where 0% means no effect
# Target sequence (P43220 whole entry, looked up): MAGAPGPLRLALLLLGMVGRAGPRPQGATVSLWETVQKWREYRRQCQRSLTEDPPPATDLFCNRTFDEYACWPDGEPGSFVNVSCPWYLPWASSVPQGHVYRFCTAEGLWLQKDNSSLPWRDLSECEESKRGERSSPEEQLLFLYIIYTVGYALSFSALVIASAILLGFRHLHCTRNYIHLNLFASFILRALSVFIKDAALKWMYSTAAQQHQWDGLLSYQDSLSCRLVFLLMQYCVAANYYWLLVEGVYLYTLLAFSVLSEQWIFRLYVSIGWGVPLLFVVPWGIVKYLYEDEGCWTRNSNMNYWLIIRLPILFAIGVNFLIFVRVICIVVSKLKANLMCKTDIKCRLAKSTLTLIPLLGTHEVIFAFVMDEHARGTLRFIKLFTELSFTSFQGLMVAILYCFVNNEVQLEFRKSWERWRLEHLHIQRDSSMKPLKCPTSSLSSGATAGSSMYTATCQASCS
# TGFb inhibitor – blocks TGF-b signaling; HepG2 CAGA-GFP TGF-b/SMAD3 reporter, GFP fluorescence, 18 h; TGF-beta stimulated, 500 pg/mL final; Potency, µM (highest dose often 46.1 µM), for inactives: at the top dose activity, negative = inhibition, actives largely listed as inhibitors; 410,000 compounds, 1.2% hits; note: potency is the fitted concentration of half-maximal effect; % is set by controls: 0 for no effect and ±100 for the full control effect; nearly all actives have a fitted effect of over 65% in size
#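 Using HEPG2 CAGA-GFP reporter cells at 1000 cells/well, we pinned test compounds, stimulated with recombinant TGF-beta (500 pg/mL final) and measured total well GFP after 18 h.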
# GLP1R inv ag – acts as inverse agonist at human GLP-1 receptor | P43220 | HEK293 GLP-1R CRE-luciferase, luminescence, 24 h; GLP-1R form is constitutively active | Potency, µM (highest dose often 38.3 µM), inactives show at the top dose activity change, negative = inhibition, most hits filed as inhibitors | 410,000 compounds, 1.6% hits | AID 624417; note: potency is the fitted concentration of half-maximal effect; % is set by controls: 0 for no effect and ±100 for the full control effect; nearly all actives have a fitted effect of over 55% in size
#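 Readout was luciferase luminescence, measured 12 min after detection reagent at room temperature. Beforehand, GLP-1R reporter HEK293 cells had sat 12 h, then received compounds for 24 hr at 37 deg C.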
# HepG2 tox-1 – HepG2 cytotoxicity, counter-screen for TGF-b inhibitors. HepG2 CAGA-GFP viability, ATP luminescence, 18 h. Potency, µM (doses to about 46.1 µM), for inactives: at the top dose activity change, negative = cytotoxicity, most hits filed as cytotoxic. 410,000 compounds, 0.76% hits. AID 588856; note: potency is the fitted concentration of half-maximal effect
#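 CellTiter-Glo luminescence gave cytotoxicity after 18 hours at 37 degrees C. The cells were HepG2 CAGA-GFP in 1% FBS DMEM, stimulated with 500 pg/mL TGF-beta after compound addition. %Activity was normalised to no-cell wells (complete cell-killing) and DMSO (no toxicity), and curves were fitted and classified.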
# TGFb CAGA inh – confirmation of TGF-b signaling inhibitors in HepG2 reporter cells; shares compounds with TGFb inhibitor; HepG2 CAGA-GFP TGF-b reporter, GFP fluorescence, 18 h; cells stimulated with TGF-beta, 500 pg/mL; Potency, µM (series often up to 46.1 µM), inactives show at the top dose activity, negative = inhibition, usual class: inhibitors; 1,600 compounds, 63% hits; AID 720534; note: potency is the fitted concentration of half-maximal effect; % is set by controls: 0 for no effect and ±100 for the full control effect; nearly all actives have a fitted effect of over 65% in size
# HepG2 tox-2 – counter-screen for TGF-b inhibitors: cytotoxicity in HepG2 cells | Potency, µM (top dose mostly 46.1 µM), for inactives: at the highest dose activity, negative = cytotoxicity, actives largely listed as inhibitors | shares compounds with TGFb inhibitor | HepG2 CAGA-GFP viability, ATP luminescence, 18 h; cells stimulated with TGF-beta, 500 pg/mL | 1,600 compounds, 27% hits; note: potency is the fitted concentration of half-maximal effect; % is set by controls: 0 for no effect and ±100 for the full control effect; nearly all actives have a fitted effect of over 70% in size
# TGFb CCL64 inh – orthogonal confirmation of TGF-b inhibitors in CCL64 cells. Potency, µM (highest dose often 46.1 µM), for inactives: top-dose activity, negative = inhibition, hits mostly inhibitors. shares compounds with TGFb inhibitor. 1,600 compounds, 41% hits. CCL64 CAGA-GFP reporter, TGF-b stimulated, GFP fluorescence, 18 h. AID 720536; note: potency is the fitted concentration of half-maximal effect; nearly all actives have a fitted effect of over 65% in size
# TGFb COP inh – TGF-b inhibition validated with COP promoter; shares compounds with TGFb inhibitor; HepG2 COP-GFP TGF-b reporter, GFP fluorescence, 18 h; cells stimulated by added recombinant TGF-beta; Potency, µM (doses to about 46.1 µM), for the others: top-dose activity, negative = inhibition, usual class: inhibitors; 1,600 compounds, 3% hits; note: potency is the fitted concentration of half-maximal effect; nearly all actives have a fitted effect of over 70% in size
# SK-N-SH 3D tox – kills SK-N-SH neuroblastoma spheroids in orthogonal 3D test; shares compounds with ATXN2 expr inh; SK-N-SH 3D spheroid viability, PI/Hoechst imaging, 72 h; Potency, µM (titrated, usually from 30.7 µM), usual class: inhibitors; 65 compounds, 70% hits
# SJ-GBM2 3D tox – SJ-GBM2 spheroid viability loss, orthogonal 3D screen. shares compounds with ATXN2 expr inh. SJ-GBM2 3D spheroid viability, PI/Hoechst imaging, 72 h. Potency, µM (series often up to 30.7 µM), actives largely listed as inhibitors. 65 compounds, 80% hits
# Daoy spheroid – Daoy 3D spheroid viability loss | shares compounds with ATXN2 expr inh | Daoy 3D spheroid viability, PI/Hoechst imaging, 72 h | Potency, µM (series often up to 30.7 µM), actives largely listed as inhibitors | 65 compounds, 50% hits
# TC32 3D caspase – activates caspase in TC32 3D spheroids. AID 1347138. 65 compounds, 30% hits. Potency, µM (series often up to 30.7 µM), most hits filed as inhibitors. TC32 3D spheroids, caspase-3/7 fluorescence imaging, 24 h. shares compounds with ATXN2 expr inh
# TC32 3D tox – TC32 3D spheroid viability loss; AID 1347139; shares compounds with ATXN2 expr inh; 65 compounds, 60% hits; Potency, µM (top dose mostly 30.7 µM), hits mostly inhibitors; TC32 3D spheroid viability, PI/Hoechst imaging, 72 h
# MG63 3D tox – reduced viability of MG-63 (6-TG R) 3D spheroids, orthogonal test | shares compounds with ATXN2 expr inh | MG-63 (6-TG R) 3D spheroid viability, PI/Hoechst imaging, 72 h | Potency, µM (doses to about 30.7 µM), most hits filed as inhibitors | 65 compounds, 50% hits
# RD 3D tox – kills RD rhabdomyosarcoma spheroids in orthogonal 3D test; shares compounds with ATXN2 expr inh; RD rhabdomyosarcoma 3D spheroid viability, PI/Hoechst imaging, 72 h; Potency, µM (doses to about 30.7 µM), most hits filed as inhibitors; 65 compounds, 50% hits; AID 1347141
# Starred values were filed as active, the others as inactive; i = inactive; u = inconclusive; x = not tested or not shown. Calls come from the whole dose curve; as a rule, active = well fitted curve in the direction sought with a large enough effect; inconclusive = small, poorly fitted or top-dose-only effect, or another doubt; inactive = no such curve, though single readings can be large; an effect the other way counts as inactive or inconclusive.
SMILES,S2 tox,ATXN2 expr inh,GLP-1R agonist,TGFb inhibitor,GLP1R inv ag,HepG2 tox-1,SK-N-SH 3D tox,SJ-GBM2 3D tox,Daoy spheroid,TC32 3D caspase,TC32 3D tox,MG63 3D tox,RD 3D tox,others
O=C(CN(CCc1ccccc1)S(=O)(=O)c1ccc(Cl)cc1)N/N=C/c1ccc2c(c1)OCO2,u,-39%,-1%,u,0%,7%,x,x,x,x,x,x,x,TGFb CAGA inh=u;HepG2 tox-2=-24%;TGFb CCL64 inh=0%;TGFb COP inh=-23%
COc1cc(OC)c(NC(=O)CCCn2nc(C)c3sc4ccccc4c3c2=O)cc1Cl,x,x,x,u,-2%,-8%,x,x,x,x,x,x,x,
COc1cccc2c1C(=O)c1c(O)c3c(c(O)c1C2=O)C[C@@](O)(C(=O)CO)C[C@@H]3O[C@H]1C[C@H](N)[C@H](O)[C@H](C)O1,4µM*,0.32µM*,-10%,3.5µM*,u,5%,0.18µM*,0.29µM*,2.9µM*,1µM*,0.32µM*,4.1µM*,2.6µM*,TGFb CAGA inh=0.16µM*;HepG2 tox-2=0.52µM*;TGFb CCL64 inh=1.3µM*;TGFb COP inh=-1%
C[C@]1(c2nc3c(C(N)=O)cccc3[nH]2)CCCN1,x,12%,x,x,x,x,4.6µM*,4.1µM*,u,i,u,u,i,
CC[C@@H]1C=C(C)C[C@H](C)C[C@H](OC)[C@H]2O[C@@](O)(C(=O)C(=O)N3CCCC[C@@H]3C(=O)O[C@H](C(C)=C[C@@H]3CC[C@H](Cl)[C@H](OC)C3)[C@H](C)[C@@H](O)CC1=O)[C@H](C)C[C@H]2OC,x,u,x,x,x,x,16µM*,2.3µM*,1.4µM*,i,20µM*,3.6µM*,u,
